Test results published in PubChem BioAssay AID1910 (Broad Institute, 2009).
The campaign covered roughly 300,000 compounds. About 950 (0.32%) were called active.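 How the source made its calls: active means mean activation of at least 10% of the iron chelator positive control signal, with at least half of replicates also reaching 10%; inconclusive means mean and replicate majority disagree about reaching 10%; inactive means mean and most replicates under 10%.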 Many of the other results were omitted from the sample, so actives are more common in it than they were.

Experiment: HIF pathway transcriptional activators, primary screen, cell-based, U2OS HRE-luciferase, luminescence (AID 1910)
Settings: U2OS HRE-luciferase reporter, active compounds read high, screened at 7.5 µM (by protocol), normalized: DMSO 0%, desferrioxamine 100%

Row | SMILES | activation
1 | COc1ccccc1OCCCCCCN1CCN(C)CC1 | 0.237% (inactive)
2 | CC(C)(C)c1ccc(C(=O)N2CCC(C(=O)N3CCCCC3)CC2)cc1 | -0.293% (inactive)
3 | CC1(C)CC(=O)C(C=NCCN2CCN(C(=S)Nc3cccc(Cl)c3)CC2)=C(O)C1 | 233% (active)
4 | CC(NC(=O)c1cc(-c2ccccc2)on1)c1ccccc1 (stereo not given) | 0.0998% (inactive)
5 | C1CC1Cc1noc(CN2CCN(CC3CC3)CC2)n1 | 75.3% (active)
6 | CCOc1ccccc1OCC(=O)Nc1ccccc1C(=O)NC1CC1 | 0.735% (inactive)
7 | CCc1cccc(C)c1NC(=O)COC(=O)CC1CCCC1 | -0.451% (inactive)
8 | COc1ccc(-c2cc(C(=O)NCCCn3ccnc3)no2)cc1 | 1.05% (inactive)
9 | O=C1CC2(CCN(C(=O)COc3ccc(F)cc3)CC2)Oc2ccccc21 | -0.0585% (inactive)
10 | COc1cc(OC)c(OC)cc1CN1CCN(C(=O)c2cccc3ccccc23)CC1 | -7.26% (inactive)
11 | Cc1onc(-c2ccccc2Cl)c1C(=O)OCc1nnc(-c2ccccc2)o1 | 0.814% (inactive)
12 | O=C(COc1coc(CN2CCN(c3ccccc3)CC2)cc1=O)Nc1ccccc1F | 0.427% (inactive)
13 | Cn1ccnc1-c1nnn(-c2ccc(F)cc2)n1 | 2.61% (inactive)
14 | COc1ccc(C(CNC(=O)c2cccc(NS(=O)(=O)c3ccc(C)c(F)c3)c2)N2CCCC2)cc1 (stereo not given) | -0.102% (inactive)
15 | CC(CN1CCCCC1)OC(=O)c1ccccc1Cl (stereo not given) | -0.0657% (inactive)
16 | CCS(=O)(=O)Nc1cc(C(=O)OC)ccc1C(=O)OC | -0.124% (inactive)
17 | Cc1cccc(CCNC(=O)Cn2ncc3c([nH]c4ccc(C)cc43)c2=O)c1 | 67.3% (active)
18 | N#CCC(=O)N/N=C/c1ccc(SCC(=O)Nc2ccccc2)o1 | 105% (active)
19 | O=C(CCCCO)c1ccc(O)c(Cl)c1 | -0.731% (inactive)
20 | Cc1cc(N2CCN(c3ccccc3)CC2)nc(N2CCOCC2)n1 | -0.818% (inactive)

Row | SMILES | activation
21 | CC(=O)Nc1ccc(S(=O)(=O)N2CCC(NC(=O)c3ccccc3)CC2)cc1 | -33.2% (inactive)
22 | N#CCCN(C(=O)COC(=O)C1CCN(c2ccc(C(F)(F)F)cn2)CC1)c1ccc(F)cc1 | 0.186% (inactive)
23 | Oc1ccc(/C=N/NC2=NCCCCC2)c(O)c1 | 1.31% (inactive)
24 | Cc1ccc(Cl)cc1NC(=O)c1ccccn1 | 1.23% (inactive)
25 | CCOc1ccc(CCNC(=O)COC(=O)C2CCN(c3ccc(C(F)(F)F)cn3)CC2)cc1OCC | 0.095% (inactive)
26 | COCCNC(=S)N(CCc1c(C)[nH]c2ccc(C)cc12)Cc1cccnc1 | 0.573% (inactive)
27 | Nc1ccc(C(=O)NCc2ccccc2)cc1 | -0.0134% (inactive)
28 | O=C(NC1CC1)C(Cc1ccccc1)NS(=O)(=O)c1ccccc1F (stereo not given) | -30.3% (inactive)
29 | Cc1ccc(C(=O)Nc2nnc(C3=COCCO3)o2)cc1C | 0.0306% (inactive)
30 | CCOc1cccc(/C=N/NC(=S)NCCN2CCOCC2)c1O | 0.43% (inactive)
31 | CCN(CCO)C(=S)Nc1cc(C(=O)OC)ccc1C(=O)OC | -0.0671% (inactive)
32 | CN1CCN(c2ccc(S(=O)(=O)N3CCOCC3)cc2NC(=O)CCc2ccccc2)CC1 | 0.124% (inactive)
33 | O=C(N/N=C/c1ccccc1O)C1CCCC1 | 0.236% (inactive)
34 | Cc1nn(C)cc1C(=O)c1ccccc1 | 0.273% (inactive)
35 | COc1ccc(NC(=O)c2cccc(NC(=O)c3ccco3)c2)c(OC)c1 | 10.1% (active)
36 | CCN1/C(=C\c2ccc3ccccc3[n+]2CC)Sc2cc(C)ccc21 | 16.3% (active)
37 | COc1ccc(-c2cc(C(F)(F)F)nc(S(C)(=O)=O)n2)cc1OC | 18.9% (active)
38 | CN(Cc1cnccn1)C(=O)c1cc(COc2cccc(C(F)(F)F)c2)on1 | -2.19% (inactive)
39 | COc1ccccc1NC(=O)C1CCN(C(=O)c2ccc(C(C)(C)C)cc2)CC1 | 24.7% (active)
40 | CC(C)CN(CC(C)C)C(=O)CN1c2cccc3cccc(c23)S1(=O)=O | -19% (inactive)

Row | SMILES | activation
41 | Cc1cccc(NC(=S)N2CCCC(c3nc4ccccc4[nH]3)C2)c1 (stereo not given) | 0.822% (inactive)
42 | Cc1ccc2nnn(Cc3cccc(C(C)(C)C)c3O)c2c1 | -0.574% (inactive)
43 | O=C(NCCCn1ccnc1)c1cc(-c2ccccc2)on1 | 35.8% (active)
44 | O=C(COc1coc(CN2CCN(c3ccccc3F)CC2)cc1=O)N1CCc2ccccc21 | 0.2% (inactive)
45 | CC(C)N(c1ccccc1)c1ncnc(NCCC(=O)O)c1[N+](=O)[O-] | 173% (active)
46 | CCc1nnc(NS(=O)(=O)c2ccc(NC(=O)c3cccc(OC(F)(F)C(F)F)c3)cc2)s1 | -0.386% (inactive)
47 | C=CCNC(=O)/C=C/c1ccc(C(C)C)cc1 | 2.38% (inactive)
48 | COc1cccc(NC(=O)CSc2nccn(-c3ccc4c(c3)OCCO4)c2=O)c1 | 0.704% (inactive)
49 | CC1CN/C(=C\C(=O)c2ccc(Br)cc2)C(=O)N1 (stereo not given) | 71.1% (active)
50 | O=C(NCc1ccc2c(c1)OCO2)c1c(O)nc2sccn2c1=O | -0.288% (inactive)
51 | COc1ccc(-n2c(-c3ccc(OC)c(OC)c3)n[nH]c2=S)cc1 | 1.1% (inactive)
52 | Cc1ccc(NC(=O)COc2coc(CN3CCc4ccccc4C3)cc2=O)cc1Cl | -0.873% (inactive)
53 | COc1ccc(N2CC(C(=O)NCCN3C(=O)S/C(=C\c4cccnc4)C3=O)CC2=O)c(OC)c1 (stereo not given) | 0.0693% (inactive)
54 | CCCn1nc(C(=O)NNC(=O)CCOc2ccccc2OCC)c2ccccc2c1=O | 0.594% (inactive)
55 | COc1ccc(O)c(/C=N/N=C/c2cccc([N+](=O)[O-])c2)c1 | -2.34% (inactive)
56 | Oc1ccc(CN2CCN(c3ncccn3)CC2)cc1 | -0.81% (inactive)
57 | CCS(=O)(=O)c1ccc(-c2cccc(NC(=O)c3ccc(Br)o3)c2)nn1 | -0.865% (inactive)
58 | CC(=O)Nc1ccc(Nc2c3ccccc3nc3ccccc23)cc1 | 7.58% (inactive)
59 | Cc1nnc(N/N=C/C2CC=CCC2)[nH]c1=O (stereo not given) | -0.414% (inactive)
60 | CCCN(CCC)C(=S)Nc1cc(C(=O)OC)ccc1C(=O)OC | 166% (active)
